# Measurements taken from the supplement of paper PMC8728848.
# Only a selection was taken, and the strongest signals are over-represented in it overall.
# B1: SUN4 (Saccharomyces cerevisiae), P53616 (protein)
# chain: MGSSHHHHHHSSGLVPRGSHNGSIYGDLADFSGPYEKFEDGTIPCGQFPSGQGVIPISWLDEGGWSGVENTDTSTGGSCKEGSYCSYACQPGMSKTQWPSDQPSDGRSIGGLLCKDGYLYRSNTDTDYLCEWGVDAAYVVSELSNDVAICRTDYPGTENMVIPTYVQAGDSLPLTVVDQDTYYTWQGLKTSAAYYVNNAGISVEDACVWGSSSSGVGNWAPLNFGAGSSDGVAYLSLIPNPNNGNALNFNVKIVAADDSSTVNGECIYENGSFSGGSDGCTVSVTAGKAKFVLYN
# Key:
# Assay in all cases: glycan array binding signal (z-score within array); higher = stronger binding
# Conditions in all cases: glycan notation: IUPAC condensed, linker removed; mutation: Q318A
# [1] = target: Fuc(a1-2)Gal(b1-3)GalNAc(b1-4)[Neu5Ac(a2-3)]Gal(b1-4)Glc
# Procedure, shortened: (§1)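 Glycan array data were curated from 3228 arrays in the Consortium for Functional Glycomics database and kept only where the protein sequence was available. Glycan names were converted to IUPAC-condensed notation, and columns mapping to the same glycan were averaged. The binding signal is a within-array Z-score, averaged across arrays of the same protein sequence at different concentrations or buffers and across linkers. Negative Z-scores can be read as non-binding.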
# [2] = target: Fuc(a1-2)Gal(b1-3)GlcNAc(b1-3)[Fuc(a1-2)Gal(b1-3)GlcNAc(b1-6)]GalNAc
# Procedure, shortened: as §1
# [3] = target: Fuc(a1-2)Gal(b1-4)Fuc(a1-3)]GlcNAc(b1-2)Man(a1-3)[Fuc(a1-2)Gal(b1-4)[Fuc(a1-3)]GlcNAc(b1-2)Man(a1-6)]Man(b1-4)GlcNAc(b1-4)GlcNAc
# Procedure, shortened: as §1
# [4] = target: Fuc(a1-2)Gal(b1-4)GlcNAc
# Procedure, shortened: as §1
# [5] = target: Fuc(a1-2)Gal(b1-4)GlcNAc(b1-2)Man(a1-3)[Fuc(a1-2)Gal(b1-4)GlcNAc(b1-2)Man(a1-6)]Man(b1-4)GlcNAc(b1-4)GlcNAc
# Procedure, shortened: as §1
# [6] = target: Fuc(a1-2)Gal(b1-4)GlcNAc(b1-3)Gal(b1-4)GlcNAc(b1-2)Man(a1-3)[Fuc(a1-2)Gal(b1-4)GlcNAc(b1-3)Gal(b1-4)GlcNAc(b1-2)Man(a1-6)]Man(b1-4)GlcNAc(b1-4)GlcNAc
# Procedure, shortened: as §1
# [7] = target: Fuc(a1-2)[Gal(a1-3)]Gal(b1-4)GlcNAc(b1-2)Man(a1-3)[Fuc(a1-2)[Gal(a1-3)]Gal(b1-4)GlcNAc(b1-2)Man(a1-6)]Man(b1-4)GlcNAc(b1-4)GlcNAc
# Procedure, shortened: as §1
# [8] = target: Fuc(a1-2)[GalNAc(a1-3)]Gal(b1-4)GlcNAc(b1-2)Man
# Procedure, shortened: as §1
# [9] = target: Fuc(a1-2)[GalNAc(a1-3)]Gal(b1-4)GlcNAc(b1-3)Gal(b1-4)GlcNAc
# Procedure, shortened: as §1
# [10] = target: Fuc(a1-2)[GalNAc(a1-3)]Gal(b1-4)GlcNAc(b1-3)GalNAc
# Procedure, shortened: as §1
# [11] = target: Fuc(a1-3)[Gal(b1-4)]GlcNAc6S
# Procedure, shortened: as §1
# [12] = target: Gal(a1-3)Gal(b1-4)GlcNAc
# Procedure, shortened: as §1
# [13] = target: Gal(a1-4)Gal(b1-4)Glc
# Procedure, shortened: as §1
# [14] = target: Gal(b1-3)GalNAc(b1-4)Gal(b1-4)Glc
# Procedure, shortened: as §1
# [15] = target: Gal(b1-3)GlcNAc(b1-3)Gal(b1-4)GlcNAc(b1-3)Gal(b1-4)GlcNAc(b1-2)[Gal(b1-3)GlcNAc(b1-3)Gal(b1-4)GlcNAc(b1-3)Gal(b1-4)GlcNAc(b1-6)]Man(a1-6)[Gal(b1-3)GlcNAc(b1-3)Gal(b1-4)GlcNAc(b1-3)Gal(b1-4)GlcNAc(b1-2)Man(a1-3)]Man(b1-4)GlcNAc(b1-4)[Fuc(a1-6)]GlcNAc
# Procedure, shortened: as §1
# [16] = target: Gal(b1-3)GlcNAc(b1-6)Gal(b1-4)GlcNAc
# Procedure, shortened: as §1
# [17] = target: Gal(b1-3)GlcNAc(b1-6)[Gal(b1-3)]GalNAc
# Procedure, shortened: as §1
# [18] = target: Gal(b1-4)Gal
# Procedure, shortened: as §1
# [19] = target: Gal(b1-4)GlcNAc(b1-2)Man
# Procedure, shortened: as §1
# [20] = target: Gal(b1-4)GlcNAc(b1-2)Man(a1-3)[Gal(b1-4)GlcNAc(b1-2)Man(a1-6)][GlcNAc(b1-4)]Man(b1-4)GlcNAc(b1-4)[Fuc(a1-6)]GlcNAc
# Procedure, shortened: as §1
# [21] = target: Gal(b1-4)GlcNAc(b1-3)Gal(b1-4)GlcNAc(b1-3)Gal(b1-4)GlcNAc(b1-2)[Gal(b1-4)GlcNAc(b1-3)Gal(b1-4)GlcNAc(b1-3)Gal(b1-4)GlcNAc(b1-6)]Man(a1-6)[Gal(b1-4)GlcNAc(b1-3)Gal(b1-4)GlcNAc(b1-3)Gal(b1-4)GlcNAc(b1-2)Man(a1-3)]Man(b1-4)GlcNAc(b1-4)[Fuc(a1-6)]GlcNAc
# Procedure, shortened: as §1
# [22] = target: Gal(b1-4)GlcNAc(b1-3)Gal(b1-4)GlcNAc(b1-3)Gal(b1-4)GlcNAc(b1-3)Gal(b1-4)GlcNAc(b1-3)Gal(b1-4)GlcNAc(b1-2)Man(a1-3)[Gal(b1-4)GlcNAc(b1-3)Gal(b1-4)GlcNAc(b1-3)Gal(b1-4)GlcNAc(b1-3)Gal(b1-4)GlcNAc(b1-3)Gal(b1-4)GlcNAc(b1-2)Man(a1-6)]Man(b1-4)GlcNAc(b1-4)[Fuc(a1-6)]GlcNAc
# Procedure, shortened: as §1
# [23] = target: GalNAc(a1-3)GalNAc
# Procedure, shortened: as §1
# [24] = target: GalNAc(b1-4)Gal(b1-4)Glc
# Procedure, shortened: as §1
# [25] = target: GalNAc(b1-4)GlcNAc
# Procedure, shortened: as §1
# [26] = target: Glc(a1-6)Glc(a1-6)Glc(a1-6)Glc
# Procedure, shortened: as §1
# [27] = target: GlcNAc(b1-2)Man(a1-3)[GlcNAc(b1-2)Man(a1-6)]Man(b1-4)GlcNAc(b1-4)GlcNAc
# Procedure, shortened: as §1
# [28] = target: GlcNAc(b1-2)[GlcNAc(b1-6)]Man(a1-6)[GlcNAc(b1-2)Man(a1-3)]Man(b1-4)GlcNAc(b1-4)[Fuc(a1-6)]GlcNAc
# Procedure, shortened: as §1
# [29] = target: GlcNAc(b1-3)Gal(b1-4)GlcNAc(b1-6)[GlcNAc(b1-3)Gal(b1-3)]GalNAc
# Procedure, shortened: as §1
# [30] = target: GlcNAc(b1-4)GlcNAc(b1-4)GlcNAc
# Procedure, shortened: as §1
# [31] = target: GlcNAc(b1-6)Gal(b1-4)GlcNAc
# Procedure, shortened: as §1
# [32] = target: Kdn(a2-3)Gal(b1-3)GalNAc
# Procedure, shortened: as §1
# [33] = target: Man(a1-3)[Man(a1-6)]Man(a1-6)[Man(a1-3)]Man
# Procedure, shortened: as §1
# [34] = target: Neu5Ac(a2-3)Gal(b1-3)GalNAc(b1-4)Gal(b1-4)Glc
# Procedure, shortened: as §1
# [35] = target: Neu5Ac(a2-3)Gal(b1-3)GlcNAc(b1-2)[Neu5Ac(a2-3)Gal(b1-3)GlcNAc(b1-4)]Man(a1-6)[Neu5Ac(a2-3)Gal(b1-3)GlcNAc(b1-2)Man(a1-3)]Man(b1-4)GlcNAc(b1-4)GlcNAc
# Procedure, shortened: as §1
# [36] = target: Neu5Ac(a2-3)Gal(b1-4)GlcNAc
# Procedure, shortened: as §1
# [37] = target: Neu5Ac(a2-3)Gal(b1-4)GlcNAc(b1-2)Man
# Procedure, shortened: as §1
# [38] = target: Neu5Ac(a2-3)Gal(b1-4)GlcNAc(b1-3)[Neu5Ac(a2-3)Gal(b1-4)GlcNAc(b1-6)]GalNAc
# Procedure, shortened: as §1
# [39] = target: Neu5Ac(a2-3)Gal(b1-4)GlcNAc(b1-6)[Gal(b1-3)]GalNAc
# Procedure, shortened: as §1
# [40] = target: Neu5Ac(a2-3)Gal(b1-4)[Fuc(a1-3)]GlcNAc(b1-2)Man
# Procedure, shortened: as §1
# [41] = target: Neu5Ac(a2-3)Gal(b1-4)[Fuc(a1-3)]GlcNAc(b1-6)[Neu5Ac(a2-3)Gal(b1-3)]GalNAc
# Procedure, shortened: as §1
# [42] = target: Neu5Ac(a2-6)Gal(b1-4)GlcNAc(b1-2)Man(a1-3)[Gal(b1-4)GlcNAc(b1-2)Man(a1-6)]Man(b1-4)GlcNAc(b1-4)GlcNAc
# Procedure, shortened: as §1
# [43] = target: Neu5Ac(a2-6)Gal(b1-4)GlcNAc(b1-2)Man(a1-3)[Man(a1-6)]Man(b1-4)GlcNAc(b1-4)GlcNAc
# Procedure, shortened: as §1
# [44] = target: Neu5Ac(a2-6)Gal(b1-4)GlcNAc(b1-2)[Neu5Ac(a2-6)Gal(b1-4)GlcNAc(b1-4)]Man(a1-3)[GlcNAc(b1-4)][Neu5Ac(a2-6)Gal(b1-4)GlcNAc(b1-2)[Neu5Ac(a2-6)Gal(b1-4)GlcNAc(b1-6)]Man(a1-6)]Man(b1-4)GlcNAc(b1-4)GlcNAc
# Procedure, shortened: as §1
# [45] = target: Neu5Ac(a2-6)Gal(b1-4)GlcNAc(b1-3)Gal(b1-4)GlcNAc
# Procedure, shortened: as §1
# [46] = target: Neu5Ac(a2-6)GlcNAc(b1-4)GlcNAc(b1-4)GlcNAc
# Procedure, shortened: as §1
# [47] = target: Neu5Gc(a2-6)GalNAc
# Procedure, shortened: as §1
binder,measurement,setting,value
B1,glycan array binding signal (z-score),[1],-0.245
same,glycan array binding signal (z-score),[2],0.442
same,glycan array binding signal (z-score),[3],2.65
same,glycan array binding signal (z-score),[4],-0.67
same,glycan array binding signal (z-score),[5],-0.18
same,glycan array binding signal (z-score),[6],1.88
same,glycan array binding signal (z-score),[7],-0.077
same,glycan array binding signal (z-score),[8],-0.198
same,glycan array binding signal (z-score),[9],0.152
same,glycan array binding signal (z-score),[10],0.641
same,glycan array binding signal (z-score),[11],0.316
same,glycan array binding signal (z-score),[12],-0.246
same,glycan array binding signal (z-score),[13],2.25
same,glycan array binding signal (z-score),[14],-0.46
same,glycan array binding signal (z-score),[15],2.21
same,glycan array binding signal (z-score),[16],-0.212
same,glycan array binding signal (z-score),[17],-0.256
same,glycan array binding signal (z-score),[18],-0.573
same,glycan array binding signal (z-score),[19],0.857
same,glycan array binding signal (z-score),[20],-0.281
same,glycan array binding signal (z-score),[21],1.61
same,glycan array binding signal (z-score),[22],2.04
same,glycan array binding signal (z-score),[23],-1.37
same,glycan array binding signal (z-score),[24],1.66
same,glycan array binding signal (z-score),[25],0.304
same,glycan array binding signal (z-score),[26],0.21
same,glycan array binding signal (z-score),[27],-0.045
same,glycan array binding signal (z-score),[28],2.54
same,glycan array binding signal (z-score),[29],0.161
same,glycan array binding signal (z-score),[30],0.057
same,glycan array binding signal (z-score),[31],-0.7
same,glycan array binding signal (z-score),[32],-0.503
same,glycan array binding signal (z-score),[33],1.55
same,glycan array binding signal (z-score),[34],1.67
same,glycan array binding signal (z-score),[35],1.64
same,glycan array binding signal (z-score),[36],-0.355
same,glycan array binding signal (z-score),[37],0.689
same,glycan array binding signal (z-score),[38],2.5
same,glycan array binding signal (z-score),[39],-0.111
same,glycan array binding signal (z-score),[40],-0.965
same,glycan array binding signal (z-score),[41],3.41
same,glycan array binding signal (z-score),[42],-0.494
same,glycan array binding signal (z-score),[43],-1
same,glycan array binding signal (z-score),[44],-0.64
same,glycan array binding signal (z-score),[45],-0.838
same,glycan array binding signal (z-score),[46],-0.241
same,glycan array binding signal (z-score),[47],-0.69
